Measured values published in PubChem BioAssay (EPA / NIEHS).
Several values for one entry are separate records, joined by “and”; a condition that tells them apart may be missing. Identical values can stand only once. Results filed as inconclusive are left out. A structure can be active in one record and inactive in another. Activity calls are given as the source filed them. The calls were made as follows, unless noted: active = hit-call score of the fitted dose curve at least 0.9, where 1 is the maximum; inactive = score below 0.9.

Tests used:
[1] = APR_HepG2_CellCycleArrest_1hr: Apredica 1-hour HepG2 Assay for Cell Cycle Arrest (AID 2282666); settings: high-content imaging, actives raise or lower the signal
How it was run: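 Cell cycle arrest scored from nuclear DNA content (Hoechst 33342) using high-content imaging of fixed HepG2 cells after 1 h treatment across 0.39–200 uM, in duplicate. Gain or loss fitted relative to 0.5% DMSO.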

[2] = ACEA_ER_80hr: ACEA Biosciences xCELLigence Real-Time Cell Analysis on Estrogen Receptor Agonism for Proliferation (AID 2282667; active = hit-call score of the fitted dose curve at least 0.9, where 1 is the maximum); settings: T47D proliferation, impedance (xCELLigence), 80 h
How it was run: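 Impedance readout (RT-CES) of T47D proliferation at 80 h post-dose; gain of signal vs DMSO baseline. Compounds: 8 conc, 1:4 serial, top 100 uM final, ≤0.5% DMSO; biological duplicate.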

[3] = APR_HepG2_MicrotubuleCSK_1hr: Apredica 1-hour HepG2 Assay for Microtubule CSK Stabilty (AID 2282669); settings: HepG2 microtubule cytoskeleton imaging, actives raise or lower the signal
How it was run: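 Alpha-tubulin immunofluorescence, imaged by automated high-content microscopy with Hoechst nuclear segmentation, measured cytoskeletal change after 1 h dosing of HepG2 at 0.39–200 uM in 0.5% DMSO. Activity fitted in both directions relative to DMSO.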

[4] = APR_HepG2_NuclearSize_1hr: Apredica 1-hour HepG2 Assay for Nuclear Size (AID 2282670); settings: high-content imaging, actives raise or lower the signal
How it was run: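 Nuclear size measured by high-content imaging of Hoechst 33342 nuclear stain after formaldehyde fixation; human HepG2 line exposed 1 hr to compounds at 0.39–200 uM in 0.5% DMSO, with bidirectional curve fitting relative to DMSO.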

[5] = APR_HepG2_MitoticArrest_1hr: Apredica 1-hour HepG2 Assay for Mitotic Arrest (AID 2282672); settings: high-content imaging, actives raise or lower the signal
How it was run: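 Ten-point concentration series (0.39 to 200 uM, duplicates, 0.5% v/v DMSO) applied to human HepG2 liver cells for 1 hr. High-content imaging of phospho-histone H3 and Hoechst-stained nuclei after fixation and permeabilization; DMSO-normalised bidirectional fit.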

[6] = APR_HepG2_P-H2AX_1hr: Apredica 1-hour HepG2 Assay for H2AX Phosphorylation (AID 2282673); settings: high-content imaging, actives raise or lower the signal
How it was run: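 Phospho-H2A.x immunofluorescence (1:200, FITC secondary) plus Hoechst nuclear stain, quantified by high-content imaging in HepG2 after 1 hr compound exposure. Ten concentrations, 0.39 to 200 uM, in duplicate with 0.5% DMSO; fit both directions against DMSO.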

[7] = APR_HepG2_MitoMembPot_1hr: Apredica 1-hour HepG2 Assay for Mitochondrial Membrane Potential (AID 2282675); settings: imaging, actives raise or lower the signal
How it was run: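 Mitochondrial membrane potential read as MitoTracker Red CMXRos intensity by automated imaging of fixed HepG2 cells. Dye at 250 nM for 30 min pre-fixation; compounds 0.39 to 200 uM for 1 hour, duplicate wells, 0.5% DMSO.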

[8] = APR_HepG2_CellCycleArrest_24hr: Apredica 24-hour HepG2 Assay for Cell Cycle Arrest (AID 2282905); settings: imaging, actives raise or lower the signal;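 also: cell cycle arrest scored as ratio of 2N to 4N nuclear DNA content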
How it was run: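 Readout: Hoechst 33342 nuclear DNA content by high-content fluorescent imaging, six images/well, 20x. Human HepG2 liver cells, 24 hr compound exposure, 0.39–200 uM, final DMSO 0.5% v/v. Gain or loss fitted relative to DMSO baseline.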

[9] = APR_HepG2_NuclearSize_24hr: Apredica 24-hour HepG2 Assay for Nuclear Size (AID 2282907); settings: high-content imaging, actives raise or lower the signal
How it was run: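 Read-out: nuclear diameter from Hoechst 33342 (2 ug/mL) imaging of fixed HepG2 cells, 20x, six fields/well. Compounds ran at 0.39–200 uM for 24 hr, 0.5% DMSO final. Gain or loss was fitted bidirectionally relative to the DMSO baseline.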

[10] = APR_HepG2_CellLoss_24hr: Apredica 24-hour HepG2 Assay for Cell Loss (AID 2282908); settings: high-content imaging;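 as to AC50: fit in both directions so a hit may be cell loss or gain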
How it was run: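 Read-out: Hoechst 33342-stained nuclei counted by automated fluorescence imaging after formaldehyde fixation and Triton permeabilization. Ten concentrations, 0.39 to 200 uM, duplicate wells, 0.5% DMSO final. Gain or loss of signal fitted relative to DMSO baseline.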

[11] = APR_HepG2_MicrotubuleCSK_24hr: Apredica 24-hour HepG2 Assay for Microtubule CSK Stabilty (AID 2282909); settings: HepG2 microtubule cytoskeleton imaging, actives raise or lower the signal
How it was run: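 Read-out: alpha-tubulin immunofluorescence intensity by automated high-content imaging of fixed HepG2 cells after 24 h compound treatment. Ten concentrations, 0.39 to 200 uM, in duplicate; DMSO 0.5% v/v. Taxol positive control; DMSO-normalized bidirectional curve fitting.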

[12] = APR_HepG2_MitoticArrest_24hr: Apredica 24-hour HepG2 Assay for Mitotic Arrest (AID 2282910); settings: high-content imaging, actives raise or lower the signal
How it was run: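 HepG2, 24 hr dosing, 0.39–200 uM, 0.5% DMSO final. Formaldehyde-fixed, Triton-permeabilised, anti-phospho-histone H3 plus Hoechst. ArrayScan imaging at 20x; bidirectional fit vs DMSO baseline.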

[13] = APR_HepG2_MitoMembPot_24hr: Apredica 24-hour HepG2 Assay for Mitochondrial Membrane Potential (AID 2282911); settings: imaging, actives raise or lower the signal
How it was run: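 HepG2, 24 hr dosing, 10 concentrations 0.39–200 uM, 0.5% DMSO final. Live-cell MitoTracker Red CMXRos 250 nM 30 min, then 3.7% formaldehyde fix. HCS fluorescence imaging, 20x; bidirectional fit vs DMSO baseline.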

[14] = APR_HepG2_MitoMass_24hr: Apredica 24-hour HepG2 Assay for Mitochondrial Mass (AID 2282912); settings: high-content imaging, actives raise or lower the signal
How it was run: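 HepG2, 24 hr dosing, 10 concentrations 0.39–200 uM in duplicate, DMSO 0.5% final. MitoTracker Red CMXRos 250 nM, 30 min pre-fix; 3.7% formaldehyde fix. Imaging-based fluorescence intensity; gain/loss fit vs DMSO baseline.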

[15] = APR_HepG2_p53Act_24hr: Apredica 24-hour HepG2 Assay for p53 Activation (AID 2282913); settings: high-content imaging, actives raise or lower the signal;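 also: p53 protein immunofluorescence averaged per cell in HepG2 with Hoechst nuclei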
How it was run: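 Read-out: Cy5 immunofluorescence for p53 in fixed, permeabilized HepG2, imaged by HCS with Hoechst-defined nuclei. Dosing was 24 hr at 0.39–200 uM in 0.5% DMSO. Curves were fitted bidirectionally relative to DMSO.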

[16] = APR_HepG2_CellCycleArrest_72hr: Apredica 72-hour HepG2 Assay for Cell Cycle Arrest (AID 2282914); settings: high-content imaging, actives raise or lower the signal
How it was run: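 HepG2, 72 hr exposure, 10-point 0.39–200 uM, duplicate, 0.5% DMSO final. Fix 3.7% formaldehyde 30 min RT, Triton X-100 0.5%, Hoechst 33342 2 ug/mL. ArrayScan 20x, six fields/well; DNA content per nucleus; bidirectional fit vs DMSO.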

[17] = APR_HepG2_CellLoss_1hr: Apredica 1-hour HepG2 Assay for Cell Loss (AID 2282668); settings: high-content imaging;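 also: curves fitted both ways against DMSO so gain or loss of cells counts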
How it was run: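 Cell number comes from high-content imaging of Hoechst-labelled nuclei in fixed HepG2 cells. Cells were exposed for 1 h to ten concentrations from 0.39 to 200 uM in 0.5% DMSO. Gain or loss was fitted against DMSO controls.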

[18] = APR_HepG2_StressKinase_1hr: Apredica 1-hour HepG2 Assay for Stress Kinase (AID 2282906); settings: HepG2 stress kinase (phospho-c-Jun) imaging, actives raise or lower the signal
How it was run: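 High-content imaging of phospho-c-Jun immunostaining (with Hoechst nuclear identification) after a 1 h exposure of HepG2 cells to 10 concentrations from 0.39 to 200 uM, final DMSO 0.5%. Fitted bidirectionally against DMSO.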

[19] = APR_HepG2_p53Act_1hr: Apredica 1-hour HepG2 Assay for p53 Activation (AID 2282671); settings: high-content imaging, actives raise or lower the signal
How it was run: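 After 1 h exposure (0.39–200 uM, 0.5% DMSO final, duplicates), fixed HepG2 cells were labelled with anti-p53 antibody plus Hoechst nuclear stain. Fluorescence quantified by automated 20x imaging; changes fitted in both directions against DMSO.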

[20] = APR_HepG2_MitoMass_1hr: Apredica 1-hour HepG2 Assay for Mitochondrial Mass (AID 2282674); settings: high-content imaging, actives raise or lower the signal
How it was run: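 Mitochondrial mass is taken from MitoTracker Red CMXRos (250 nM, 30 min, pre-fixation) fluorescence imaged at 20x in HepG2 cells. Exposure lasted 1 hr across ten concentrations, 0.39 to 200 uM, 0.5% DMSO; DMSO baseline, bidirectional fitting.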

Measured: AC50

CCOC(=O)C(Cl)Cc1cc(-n2nc(C)n(C(F)F)c2=O)c(F)cc1Cl (stereo not drawn)
not listed: [17] | [18] | [19] | [20]
inactive: all other assays above

COP(N)(=O)SC (stereo not drawn)
not listed: [18] | [19] | [20]
inactive: all other assays above

CCCN(CCC)c1c([N+](=O)[O-])cc(S(N)(=O)=O)cc1[N+](=O)[O-]
active: [1] 108 µM | [4] 61.6 µM | [6] 88.7 µM | [8] 34.9 µM | [9] 68.3 µM and 117 µM | [11] 109 µM | [13] 31.6 µM and 117 µM and 110 µM | [14] 164 µM and 113 µM | [16] 27.2 µM and 57.9 µM and 34 µM
inactive: [2] | [3] | [5] | [7] | [8] | [18] | [9] | [11] | [13] | [14] | [16]

CCNc1nc(Cl)nc(NCC)n1
not listed: [6] | [17] | [20]
inactive: all other assays above

CC1COC(Cn2cncn2)(c2ccc(Oc3ccc(Cl)cc3)cc2Cl)O1 (stereo not drawn)
active: [10] 94.7 µM | [13] 105 µM | [16] 64.3 µM
not listed: [12] | [19] | [20]
inactive: all other assays above

C=CCC1=C(C)[C@@H](OC(=O)[C@@H]2[C@@H](C=C(C)C)C2(C)C)CC1=O
active: [7] 109 µM | [10] 99.2 µM | [11] 55.9 µM
not listed: [17] | [18] | [19]
inactive: all other assays above

C#CCOS(=O)OC1CCCCC1Oc1ccc(C(C)(C)C)cc1 (stereo not drawn)
active: [2] 355 nM | [7] 82.3 µM | [8] 3.03 µM | [10] 7.2 µM | [11] 38.4 µM | [13] 6.31 µM | [16] 2.92 µM
not listed: [6] | [12] | [20]
inactive: all other assays above

CCNc1nc(Cl)nc(NC(C)C)n1
not listed: [12] | [17] | [19] | [20]
inactive: all other assays above

CNC(=S)S
active: [8] 20.5 µM | [10] 80.1 µM | [11] 74.4 µM
not listed: [6] | [12] | [18] | [19]
inactive: all other assays above

CCON=C(CC)C1=C(O)CC(c2c(C)cc(C)cc2C)CC1=O (stereo not drawn)
not listed: [6] | [17] | [20]
inactive: all other assays above

CCCC1COC(Cn2cncn2)(c2ccc(Cl)cc2Cl)O1 (stereo not drawn)
active: [13] 12.8 µM | [16] 100 µM
not listed: [12] | [17] | [18] | [20]
inactive: all other assays above

CO/C=C(/C(=O)OC)c1ccccc1Oc1cc(Oc2ccccc2C#N)ncn1
active: [2] 11.1 µM [middle of 5 runs] | [8] 39.3 µM and 692 nM | [10] 16.2 µM and 36.5 µM | [13] 21.2 µM | [15] 110 µM | [16] 21 µM and 3.09 µM and 5.96 µM
inactive: [1] | [2] | [3] | [4] | [19] | [5] | [7] | [8] | [18] | [9] | [10] | [11] | [13] | [14] | [15] | [16]

COc1ccc(C(c2ccc(OC)cc2)C(Cl)(Cl)Cl)cc1
active: [2] 10.4 µM and 1.41 µM and 728 nM | [7] 100 µM | [10] 60.5 µM | [11] 69.8 µM
not listed: [6] | [12] | [18] | [19] | [20]
inactive: all other assays above
